Source: PubChem
TDP1 cell noCPT – qHTS for Inhibitors of human tyrosyl-DNA phosphodiesterase 1 (TDP1): qHTS in cells in absence of CPT. DT40 Tdp1-/- hTDP1 cells, no CPT, ATP luminescence, 48 h. Potency, µM (doses to about 46.2 µM), usual class: inhibitors. actives 15% (n = 420,000); further: nearly all actives have a fitted effect of over 55% in size
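Chicken DT40 Tdp1-/- cells stably complemented with human TDP1 were seeded at 400 cells/well with DMSO in place of 20 nM camptothecin. After compound pinning, cells grew at least 48 hr at 37 °C; viability read by CellTiter-Glo luminescence.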
SW480 rerep – DNA re-replication induction in SW480 cells; Potency, µM (doses to about 46.1 µM), most hits filed as activators; AID 624297; SW480 DNA re-replication, Hoechst DNA content imaging, 48 h; actives 1.8% (n = 340,000); further: nearly all actives have a fitted effect of over 55% in size
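First, 250 cells per well were seeded. Next, compound or vehicle (23 nL) was pinned in, plates sat 48 hr at 37 C. Finally Hoechst was added for 40 min before fluorescence scanning.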
TDP1 cell CPT – DT40-hTDP1 cell growth loss with CPT; chicken DT40 Tdp1-/-;hTDP1 cells + 20 nM CPT, ATP luminescence, 48 h; Potency, µM (doses to about 46.2 µM), most hits filed as inhibitors; actives 12% (n = 420,000); AID 686979; further: nearly all actives have a fitted effect of over 55% in size
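Cell growth measured by CellTiter-Glo luminescence after a minimum 48 h, 37 C compound exposure with 20 nM CPT in Tdp1-knockout DT40 cells stably expressing hTDP1, seeded 400/well; qHTS titration format.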
Chronic BCR inh – chronic active BCR signaling inhibition | ABC-DLBCL IkBa-CBG/CBR reporter, luminescence ratio, 4 h | Potency, µM (doses to about 46.1 µM), actives largely listed as inhibitors | actives 0.05% (n = 340,000) | AID 493014; active means well fitted inhibition curve with a large enough effect in the signal ratio, with a control signal flat, not every such curve was filed as active; inconclusive means small, poorly fitted or top-dose-only effect, or effect the other way, or a change in a side signal; the % refers to the signal ratio
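TMD8 ABC-DLBCL cells carrying doxycycline-inducible green luciferase fused to IkappaBalpha plus unfused red luciferase were exposed to compounds (up to 46 uM) for 4 hrs at 37C. Activity came from the overlap-corrected green/red luminescence ratio.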
MCF10A rerep – DNA re-replication induction in MCF 10a cells. MCF 10A DNA re-replication, Hoechst nuclear intensity, 48 h. Potency, µM (top dose mostly 46.1 µM), most hits filed as activators. actives 2.9% (n = 350,000). AID 624296; further: nearly all actives have a fitted effect of over 50% in size
IL1B secr inh – inhibitors of inflammasome signaling (IL-1 beta secretion). actives 4.7% (n = 360,000). activity change, % at 57.5 µM. AID 743279. THP-1 LPS/ATP IL-1B secretion, AlphaLISA, 16 h; stronger effect = lower value; in the data active means activity change below about -50%; inconclusive means mostly about -30% to -49%
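Secreted IL-1B measured by AlphaLISA bead assay after 16 h compound exposure of THP-1 cells; compounds (final up to 57.5 uM) added 1 h before LPS (250 ng/mL) and ATP (1.25 mM) stimulation; lower signal means less secretion.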
Hits are given with their value; – = inactive; ? = inconclusive; · = no result given; [ ] = dose if it differs, or a comment. Compounds with a hit are over-represented: about 19% of the library has one in this group of screens. Unless noted, the call rests on the fitted dose curve; in most records, active means well fitted curve in the direction sought with a large enough effect; inconclusive means small, poorly fitted or top-dose-only effect, or another doubt; inactive means no such curve, though single readings can be large; an effect the other way counts as inactive or inconclusive.

SMILES | TDP1 cell noCPT | SW480 rerep | TDP1 cell CPT | Chronic BCR inh | MCF10A rerep | IL1B secr inh
CC(=O)N1c2ccc(S(=O)(=O)N3CCCC3)cc2CC1C(=O)Nc1cc(C)cc(C)c1 (configuration not stated) | 23µM | – | ? | – | – | –
COc1cc2c(cc1OC)n(CC(=O)c1ccc(C)cc1C)c(=O)n1nc(CCn3nc(C)cc3C)nc21 | – | · | – | – | · | ·
CCOc1cccc(C2NC(=S)NC(C)=C2C(=O)Nc2ccccc2)c1 (configuration not stated) | 23µM | ? | ? | – | ? | –
O=C(CN(Cc1ccco1)C(=O)c1ccc(F)cc1)Nc1ccccc1Br | – | – | – | – | – | –
O=C(COc1ccccc1-c1nc(-c2ccccc2)no1)Nc1ccc([N+](=O)[O-])cc1 | – | · | – | · | · | ·
O=C(Cn1c(=O)nc(-c2ccccc2)c2ccccc21)Nc1ccc(Cl)c(C(F)(F)F)c1 | – | · | – | · | · | ·
Cc1ccc(-c2nc(NC(=O)CSc3nc(C)nc4sc5c(c34)CCCC5)ns2)cc1 | 6.51µM | · | 11.6µM | · | · | ·
CCNc1nc(NCC)nc(-n2cc(C(=O)c3cc(Cl)ccc3O)cn2)n1 | 10µM | · | ? | · | · | ·
COc1ccc(CNC(=O)c2cc3cccc(O)c3oc2=N)cc1 | – | – | ? | – | – | ?
CCC(O)C1CCN(C(=O)c2cc(COc3ccc4ncccc4c3)on2)CC1 (configuration not stated) | 3.7µM | – | 4.1µM | – | – | –
COC(=O)c1ccccc1S(=O)(=O)N1CCC(C(=O)OC(C)C(=O)N(C)Cc2ccccc2)CC1 (configuration not stated) | ? | – | – | · | – | –
C/C(=N\NC(=O)c1c(C)nc2ccccn12)c1ccc(O)cc1O | 3.7µM | ? | 3.7µM | – | ? | –
Cc1ccc(S(=O)(=O)N(CC(=O)Nc2cccnc2)c2cc(Cl)ccc2C)cc1 | 18.4µM | · | 16.4µM | · | · | ·
CCSc1nnc(NC(=O)C2Cc3ccccc3CN2S(=O)(=O)CC)s1 (configuration not stated) | 16µM | – | ? | ? | – | –
Oc1ccc(NCc2ccccc2OCc2ccc(Cl)cc2)cc1 | 21µM | · | 29µM | · | · | ·
C#CCNC(=O)C[C@@H]1C[C@@]2(C(=O)OC)CCCCC=C2N(Cc2ccccc2)C1=O | – | · | – | · | · | –
COCOCCn1cc(CN2CCS(=O)(=O)N(Cc3ccc(-c4ccccc4)cc3)C(C(C)C)C2=O)nn1 (configuration not stated) | 23µM | · | ? | · | · | –
Cc1cccc(NC(=O)CSc2ccc(-c3ccco3)nn2)c1C | – | – | – | – | – | –
CCCN(C(=O)Cc1c(C(=O)O)n(C)c2ccccc12)c1cccc(C)c1 | – | – | – | – | – | –
CCOC(=O)c1c(C)[nH]c(C(=O)OCC(=O)NCc2ccc(F)cc2)c1C | ? | – | – | ? | ? | –
Cc1cccc(-c2nc(S(=O)(=O)c3ccc(F)cc3)c(NCCCN3CCOCC3)o2)c1 | ? | – | ? | – | – | –
CC1CCN(C(=O)c2cc3nc(-c4ccccc4)cc(-c4ccccc4)n3n2)CC1 | 29.1µM | – | 16.4µM | – | 16.4µM | -55.2
CN(c1cccc(NC(=O)CN(c2ccc(F)cc2)S(C)(=O)=O)c1)S(C)(=O)=O | – | – | – | – | – | –
Cc1cc(C)c2nc(N3CCN(C)CC3)c(C#N)cc2c1 | ? | – | – | – | ? | –
O=C(CSCc1ccccc1)Nc1ccc2c(c1)OCO2 | – | – | – | – | – | –
SMILES | TDP1 cell noCPT | SW480 rerep | TDP1 cell CPT | Chronic BCR inh | MCF10A rerep | IL1B secr inh
Cc1ccc(N2CCn3c2nc2c3c(=O)n(CCCc3ccccc3)c(=O)n2C)cc1C | – | · | – | · | · | ·
Cc1cccc(C(=O)NCCc2ccccc2)c1 | ? | – | – | ? | – | –
NC1=CC(=O)C(=O)c2ccccc21 | 16µM | ? | 23µM | · | ? | ?
CC1CCn2c(nc3cc(C(=O)NCCc4ccccc4)ccc32)C1 (configuration not stated) | ? | · | – | · | · | ·
Cc1ccc(O)c(NC(=O)C2CC(c3c(F)cccc3Cl)=NO2)c1 (configuration not stated) | ? | – | – | ? | – | –
CCC1NC(=O)c2cc3ccccc3cc2-n2c1nc1cc(OC)c(OC)cc1c2=O (configuration not stated) | ? | · | ? | · | · | –
O=C(c1cc(-c2ccncc2)nc2ccccc12)N1CCN(c2ncccn2)CC1 | ? | – | – | – | – | –
COc1cc(/C=N/N=C(N)N)ccc1OCc1ccccc1Cl | 14.6µM | ? | ? | ? | – | -66.5
COc1ccccc1C(=O)CC1(O)C(=O)N(CC(N)=O)c2ccccc21 (configuration not stated) | – | · | – | · | · | ·
CCC(=O)c1ccc(OCc2ccc(C(=O)c3ccccc3)cc2)cc1 | 8.2µM | – | 6.5µM | – | – | -136
CC(C)N1CCc2c(sc(NC(=O)c3ccc(S(=O)(=O)N4CCCCC4C)cc3)c2C(N)=O)C1 (configuration not stated) | ? | 21µM | ? | – | ? | –
Cc1ccn2cc(-c3cccc(NS(C)(=O)=O)c3)nc2c1 | – | – | – | – | – | ?
C/C(=N\NC(=O)Cn1c(C)nc2ccccc21)c1cccs1 | 21µM | – | 15µM | – | – | –
Cc1cccc(NC(=S)NN(Cc2ccccc2)c2ccccc2)c1C | 16µM | –[9.22 µM] | 25µM | ? | – | –
CN(C)CCCN(C(=O)c1ccc2c(c1)CCCC2)c1nc2ccc(F)cc2s1 | 16µM | ? | 21µM | ? | ? | ·
COc1ccc(C(=O)NNC(=O)c2cccs2)cc1S(=O)(=O)N1CCOCC1 | – | – | – | – | – | –
CC(C)CNC(=S)N1CCC(c2nc(-c3ccc(F)cc3)no2)CC1 | 20.6µM | – | 20.6µM | ? | ? | –
O=C(NNC(=S)NC(=O)c1cccs1)c1ccc(O)cc1 | ? | ? | 23.1µM | ? | – | –
